From the supplement of paper PMC8975748
Counter-ions that a name gives are not always drawn. ± gives the standard deviation of the averaged measurements.

Tested on: Saccharomyces cerevisiae BY4741 SeMeCo community
Test: mean cell size (pixel area) (pixels); higher = larger cells
Conditions: 10 µM; 24 h; SM minimal medium
Summary of the method: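 Mean cell pixel area per well was measured in a four-plasmid fluorescent community of Saccharomyces cerevisiae BY4741, where every plasmid complements one auxotrophy and carries a fluorescent marker. Cells from an overnight preculture at OD600 = 1.0 were diluted to OD600 = 0.3 and dispensed at 70 µl into 384-well plates acoustically predosed with drug to a final 10 µM in SM medium. Incubation lasted 24 h, followed by paraformaldehyde fixation, automated confocal imaging and analysis in Harmony. Reported figures are averaged over 3 replicates. Same SeMeCo high-content imaging drug screen: Selleck FDA-approved drugs at 10 µM, 24 h in SM medium, 384-well plates, 3 replicates.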

Row | Structure (SMILES) | mean cell size
1 | CC(=O)OCC1=C(C(=O)O)N2C(=O)[C@@H](NC(=O)CSC(=NC(C)C)NC(C)C)[C@H]2SC1 [Cefathiamidine] | 12.3 ± 0.14
2 | CC(=O)O[C@H]1C[C@@]2(C)[C@@H](C[C@@H](O)[C@H]3[C@@]4(C)CC[C@@H](O)[C@@H](C)[C@@H]4CC[C@@]32C)/C1=C(\CCC=C(C)C)C(=O)O [Fusidine] | 12.41 ± 0.032
3 | CCCCCCCCCC(=O)CC(O)S(=O)(=O)O (centres undefined) [Sodium Houttuyfonate] | 12.02 ± 0.032
4 | CN(C)[C@@H]1C(O)=C(C(N)=O)C(=O)[C@@]2(O)C(O)=C3C(=O)c4c(O)cccc4[C@@](C)(O)[C@H]3C[C@@H]12 [Tetracycline HCl] | 12.3 ± 0.19
5 | CN(C)C[C@@H]1CCn2cc(c3ccccc32)C2=C(C(=O)NC2=O)c2cn(c3ccccc23)CCO1 | 12.64 ± 0.084
6 | NS(=O)(=O)c1cc(C(=O)O)c(NCc2ccco2)cc1Cl [Furosemide] | 12.5 ± 0.21
7 | COc1ccc(C(C)=O)c(O)c1 [Paeonol] | 12.4 ± 0.15
8 | C[C@@H]1NC(=O)[C@@H](N)CNC(=O)[C@H](C2CCNC(=N)N2)NC(=O)/C(=C/NC(N)=O)NC(=O)[C@H](CNC(=O)CC(N)CCCN)NC1=O.N=C1NCC[C@H]([C@@H]2NC(=O)/C(=C/NC(N)=O)NC(=O)[C@H](CNC(=O)C[C@@H](N)CCCN)NC(=O)[C@H](CO)NC(=O)[C@@H](N)CNC2=O)N1 [Capreomycin Sulfate] | 12.1 ± 0.22
9 | C=C1c2cccc(O)c2C(=O)C2=C(O)[C@]3(O)C(=O)C(C(N)=O)=C(O)[C@@H](N(C)C)[C@@H]3[C@@H](O)[C@H]12 [Methacycline HCl] | 12.2 ± 0.23
10 | O=C(O)c1cn(-c2ccc(F)cc2)c2cc(N3CCNCC3)c(F)cc2c1=O [Sarafloxacin HCl] | 12.2 ± 0.18
11 | CC(C)CCCCC(=O)N[C@@H](CCN)C(=O)N[C@H](C(=O)N[C@@H](CCN)C(=O)N[C@H]1CCNC(=O)[C@H]([C@@H](C)O)NC(=O)[C@H](CCN)NC(=O)[C@H](CCN)NC(=O)[C@H](CC(C)C)NC(=O)[C@@H](Cc2ccccc2)NC(=O)[C@H](CCN)NC1=O)[C@@H](C)O [Polymyxin B sulphate] | 11.1 ± 0.33
12 | CO[C@H]1/C=C/O[C@@]2(C)Oc3c(C)c(O)c4c(c3C2=O)C2=NC3(CCN(CC(C)C)CC3)NC2=C(NC(=O)/C(C)=C\C=C\[C@H](C)[C@H](O)[C@@H](C)[C@@H](O)[C@@H](C)[C@H](OC(C)=O)[C@@H]1C)C4=O [Rifabutin] | 12.6 ± 0.21
13 | CC[C@H]1OC(=O)C[C@@H](O)[C@H](C)[C@@H](O[C@@H]2O[C@H](C)[C@@H](O[C@H]3C[C@@](C)(O)[C@@H](O)[C@H](C)O3)[C@H](N(C)C)[C@H]2O)[C@@H](CC=O)C[C@@H](C)C(=O)/C=C/C(C)=C/[C@@H]1CO[C@@H]1O[C@H](C)[C@@H](O)[C@@H](OC)[C@H]1OC [Tylosin tartrate] | 12.45 ± 0.055
14 | COc1ccc([C@H]2CNC(=O)C2)cc1OC1CCCC1 [S- (+)-Rolipram] | 12.43 ± 0.11
15 | CN(C)c1cc(NC(=O)CNC(C)(C)C)c(O)c2c1C[C@H]1C[C@H]3[C@H](N(C)C)C(O)=C(C(N)=O)C(=O)[C@@]3(O)C(O)=C1C2=O [Tigecycline] | 12.8 ± 0.2
16 | CN(C)[C@@H]1C(O)=C(C(N)=O)C(=O)[C@@]2(O)C(O)=C3C(=O)c4c(O)cccc4[C@@](C)(O)[C@H]3[C@H](O)[C@@H]12 [Oxytetracycline Dihydrate] | 12.6 ± 0.18
17 | CO[C@@H]1[C@@H](O[C@@H]2O[C@H](C)[C@@H](O[C@H]3C[C@@](C)(O)[C@@H](OC(=O)CC(C)C)[C@H](C)O3)[C@H](N(C)C)[C@H]2O)[C@@H](CC=O)C[C@@H](C)[C@@H](O)/C=C/C=C/C[C@@H](C)OC(=O)C[C@H]1O [Kitasamycin] | 12.32 ± 0.037
18 | O=c1[nH]cnc2c1ncn2[C@H]1CC[C@@H](CO)O1 [Didanosine] | 12.4 ± 0.19
19 | CCCCCCCCCC(=O)N[C@H]1[C@H](Oc2c3cc4cc2Oc2ccc(cc2Cl)[C@@H](O[C@@H]2O[C@H](CO)[C@@H](O)[C@H](O)[C@H]2NC(C)=O)[C@@H]2NC(=O)[C@H](NC(=O)[C@@H]4NC(=O)[C@H]4NC(=O)[C@@H](Cc5ccc(c(Cl)c5)O3)NC(=O)[C@H](N)c3ccc(O)c(c3)Oc3cc(O)cc4c3)c3ccc(O)c(c3)-c3c(OC4O[C@H](CO)[C@@H](O)[C@H](O)[C@@H]4O)cc(O)cc3[C@@H](C(=O)O)NC2=O)O[C@H](CO)[C@@H](O)[C@@H]1O (some centres undefined) [Teicoplanin] | 11.8 ± 0.16
